Abeta yeast res: A-beta toxicity reversal in yeast | yeast expressing A-beta42, growth rescue, OD600, 48 h; response scale: 0% DMSO, 100% iron-clioquinol control | Potency, µM (doses to about 46.1 µM), most hits filed as activators | hit rate 0.063% among 410,000 | AID 1347071; also: nearly all actives have a fitted effect of over 55% in size
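Growth rescue measured by 600 nm absorbance after 48 h yeast culture at 30 C with compound. Values normalized between DMSO and an equimolar ferric chloride plus clioquinol control.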
PTAP TSG101 blk: blocks PTAP/TSG101 interaction to inhibit HIV-1 budding | Q99816 | Fluorescence polarization, FITC-PTAP peptide / Tsg101 binding | Potency, µM (top dose mostly 115 µM), usual class: inhibitors | 340,000 tested, under 10 active; active = well fitted inhibition curve with a large enough effect in the main read-out, with a control signal flat, not every such curve was filed as active; inconclusive = small, poorly fitted or top-dose-only effect, or effect the other way, or a change in a side signal; inactive = no such curve, though single readings can be large or run the other way
Target sequence (Q99816 whole entry, looked up): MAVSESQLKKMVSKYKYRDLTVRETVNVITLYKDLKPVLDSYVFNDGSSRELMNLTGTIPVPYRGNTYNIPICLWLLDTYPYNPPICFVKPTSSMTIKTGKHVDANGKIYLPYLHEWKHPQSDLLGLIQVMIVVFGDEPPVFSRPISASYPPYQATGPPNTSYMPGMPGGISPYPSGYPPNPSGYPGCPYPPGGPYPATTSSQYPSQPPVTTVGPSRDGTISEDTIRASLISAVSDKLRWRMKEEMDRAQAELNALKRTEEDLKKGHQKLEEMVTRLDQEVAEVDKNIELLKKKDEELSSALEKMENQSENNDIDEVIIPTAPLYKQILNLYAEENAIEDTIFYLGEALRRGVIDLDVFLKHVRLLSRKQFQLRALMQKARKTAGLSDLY
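Steps: Tsg101 binding domain dispensed (10 uM final), compounds pinned in DMSO, FITC-labeled PTAP-motif peptide added (50 nM final); after 20 min binding at room temperature, polarization measured.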
TDP-43 yeast inh: rescues yeast growth from TDP-43 toxicity | TDP-43 expressing yeast growth rescue, BacTiter-Glo, 24 h | Potency, µM (series often up to 46.1 µM), most hits filed as activators | hit rate 1.8% among 410,000 | AID 652104; also: nearly all actives have a fitted effect of over 50% in size
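In this qHTS, compounds that restore growth of yeast expressing TDP-43 appear as activators. Cells (OD600=0.02, galactose medium, raffinose-pregrown) are incubated with compound 24 hr at 30 deg C and growth is quantified by BacTiter-Glo.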
FUS suppressor: rescues growth of FUS-expressing yeast | S. cerevisiae FUS-expressing, growth rescue, OD600, 24 h | Potency, µM (highest dose often 76.6 µM), actives largely listed as activators | hit rate 0.24% among 390,000 | AID 1347120; also: nearly all actives have a fitted effect of over 55% in size
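Read-out: OD at 600 nm after 24hr at 30C, reporting rescue of FUS-induced yeast toxicity. Cells at OD 0.005 in galactose (2%) minimal medium; compounds tested in a dilution series; CP55940 titration from 92uM final as control.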
aSyn yeast inh: alpha-synuclein toxicity inhibition in yeast; Yeast expressing alpha-synuclein, growth rescue, BacTiter-Glo, 24 h; Potency, µM (highest dose often 46.1 µM), actives largely listed as activators; hit rate 0.14% among 370,000; also: nearly all actives have a fitted effect of over 65% in size
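Screening used galactose-induced yeast with toxic alpha-synuclein levels, exposed to compound for 24 hr at 30 deg C. Cell growth, read with BacTiter-Glo luminescence, gave the measured signal.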
Numbers stand for hits; - = inactive; ? = inconclusive; . = no result shown; [ ] = dose if it differs, or a comment. In the library only some 2.1% were active in any assay of this set; here they are far more common. Unless noted, calls follow the shape of the dose curve; as a rule, active = well fitted curve in the direction sought with a large enough effect; inconclusive = small, poorly fitted or top-dose-only effect, or another doubt; inactive = no such curve, though single readings can be large; an effect the other way counts as inactive or inconclusive.

SMILES	Abeta yeast res	PTAP TSG101 blk	TDP-43 yeast inh	FUS suppressor	aSyn yeast inh
CCOC(=O)Cc1csc(NC(=O)COc2ccc(OC)cc2)n1	-	-	13µM	-	-
O=C(CNc1ccc(Br)cc1)c1ccc(O)cc1	-	-	10µM	-	-
CCOc1ccc(C(=O)C(C)OC(=O)c2nc(Cl)ccc2Cl)cc1 (configuration not stated)	-	-	?	-	-
C=CCN1[C@@H](CC(C)C)COc2cccc(F)c2S1(=O)=O	.	.	.	-	.
CCN(C(=O)CSc1ccc2ccccc2n1)C1CCCCC1	-	-	22µM	.	-
CSc1ccc(Cl)c(C(=O)OCC(=O)NCC(C)C)c1	-	-	14µM	-	-
COc1ccc(N2C(=O)CC(Sc3n[nH]c(-c4ccccc4)n3)C2=O)cc1 (configuration not stated)	-	-	2µM	-	-
CC(=O)Oc1ccc(/C=C2/CCc3ccccc3C2=O)cc1	-	-	11µM	-	-
CN(Cc1ccccc1)C(=O)OCc1cn(Cc2cccc(F)c2)nn1	.	.	.	-	.
NC(=O)C1=CC2C3C=CC2(O)C(=O)OC3O1 (configuration not stated)	-	-	-	.	-
COc1ccc(C(=O)Oc2ccc(C(c3c(C)[nH][nH]c3=O)c3c(C)[nH][nH]c3=O)cc2)cc1	-	.	?	-	.
COc1ccc(NC(=O)c2sccc2-n2cccc2)cc1	-	-	13µM	-	-
Cc1ccccc1NC(=O)c1c(C)oc2ccc(O)c(CN(C)Cc3ccccc3)c12	-	.	-	-	.
COc1ccc(/C=C/c2c(-c3ccc(OC)cc3)sc3ccc(N4CCOCC4)cc23)cc1	-	-	-	-	-
Cc1ccccc1NC(=O)c1ccc(F)c(S(=O)(=O)NCC2CCCO2)c1 (configuration not stated)	-	-	-	-	-
CCOC(=O)c1ccc(NC(=O)Cn2ncc(Cl)c(Cl)c2=O)cc1	-	-	-[0.397 µM]	-	-
CCN(C(=O)c1cc2c(=O)oc3ccccc3c2s1)c1ccc(C)c(C)c1	-	.	-	-	.
O=C(CNC(=O)c1cccc(F)c1)OCCOc1cccc(Cl)c1	-	-	13µM	-	-
COc1ccc(/C=C(\C#N)C(=O)Nc2cccnc2)cc1	-	-	-	.	-
COc1ccc(OCc2nc3ccccc3n2C(C)c2ccccc2)cc1 (configuration not stated)	?	.	13µM	-	.
O=C(Nc1nc2ccccc2s1)C1CCCN1S(=O)(=O)c1ccc(Cl)cc1 (configuration not stated)	-	-	18µM	?	-
O=C1NC(c2ccccc2)=C(c2nc3ccccc3s2)C(c2ccc(O)cc2)N1 (configuration not stated)	-	.	-	35µM	-
COc1cc2c(NC3CCN(C)CC3)nc(N3CCCN(C)CC3)nc2cc1OCCCCCN(C)C	.	.	.	.	-
COc1cccc(NC(=O)Cn2c(=O)n(-c3cccc(OC)c3)c(=O)c3sc4ccccc4c32)c1	-	.	-	-	.
COc1cc(-c2coc3c(C(=O)NC4CCCCC4)cccc23)ccc1O	-	.	35µM	?	-
SMILES	Abeta yeast res	PTAP TSG101 blk	TDP-43 yeast inh	FUS suppressor	aSyn yeast inh
Cn1ncc(Cl)c1C(=O)N1CCN(c2ccc(Cl)c(Cl)c2)CC1	-	-	13µM	?	-
COc1cccc(CC(=O)OC(C)C(=O)Nc2ccc(Cl)cn2)c1 (configuration not stated)	-	-	-	-	-
CC(OC(=O)Cc1cccc(C(F)(F)F)c1)C(=O)Nc1ccc(Cl)cn1 (configuration not stated)	5µM	-	?	-	-
CC1CCC(NC(=O)CCCn2sc3ccccc3c2=O)CC1 (configuration not stated)	-	-	?	-	-
O=C(Nc1cccc(Oc2ccccc2)c1)C1Cc2c(-c3ccco3)ccnc2O1 (configuration not stated)	-	.	17.8µM	-	-
CCOC(=O)Cc1csc(NC(=O)Cc2ccccc2)n1	-	-	-	-	-
N#Cc1ccc(-c2nc3ccc(Br)cn3c2Cc2cccc(Cl)c2)cc1	-	.	?	-	-
OC[C@@H]1[C@@H](c2ccc(F)cc2)C(c2cccc(Cl)c2)=NN1c1ccccc1	-	-	-	-	-
CSc1ccccc1NC(=O)CCn1c(=O)sc2ccccc21	-	-	16µM	-	-
Cc1onc(C(=O)N2CCN(C(c3ccccc3)c3ccccc3)CC2)c1Br	.	.	.	-	.
CC(Sc1ccc2ccccc2n1)C(=O)O (configuration not stated)	-	-	11µM	-	-
Cc1ccc(N2CC(C)Cn3c2nc2c3c(=O)n(Cc3cccc(Cl)c3)c(=O)n2C)cc1 (configuration not stated)	-	.	-	-	.
C=CCNc1nc2cc(-c3ccccc3C)sc2c(=O)n1C	-	.	35µM	-	-
O=S(=O)(NCC(c1ccco1)S(=O)(=O)c1cccs1)c1ccc(F)c(C(F)(F)F)c1 (configuration not stated)	-	.	0.89µM	-	.
O=C1CSC(=S)N1c1cccc(Br)c1	-	-	14µM	-	-
CC1CCN(c2ccccc2NC(=O)c2ccc(F)cc2)CC1	-	-	13µM	-	.
CC(C)CNC(=O)COC(=O)c1cncc(Br)c1	-	-	-	4.5µM	-
C/C(=N\O)c1cc(Cl)cc(Cl)c1O	-	-	14µM	-	?
COC(=O)CSCc1nc(-c2ccc(C(=O)OC)cc2)oc1C	-	.	-	-	.
Cc1ccc(Nc2ncnc(Cl)c2N)cc1	-	-	35µM	-	-
O=[N+]([O-])c1ccc(O)c(/C=N/Nc2ccccn2)c1	-	-	-	-	0.89µM
CC(C)c1ccc(NC(=O)C2Cc3c(-c4ccccc4Oc4ccccc4)ccnc3O2)cc1 (configuration not stated)	-	.	-	-	-
O=C(NCC1CCOCC1)c1ccc(-c2ccc(F)c(F)c2)c2ccoc12	-	.	25.1µM	-	-
CN(c1ccccc1C(=O)Nc1cccc([N+](=O)[O-])c1)S(=O)(=O)c1ccccc1	-	-	22µM	-	-
O=C(NCc1ccco1)c1ccc2sc([C@H]3C[C@H](O)[C@@H](CO)O3)nc2c1	-	.	-	-	-
CC(C)c1ccc(C(=O)CSc2n[nH]c(-c3ccncc3)n2)cc1	-	-	35µM	-	-
NC(=O)c1ccc(Br)c(S(=O)(=O)N2CCCCC2)c1	-	-	-	-	-

From PubChem
